# Assay outcomes (PubChem BioAssay)
# ELG1 DNA repair: inhibitors of ELG1-dependent DNA repair in HEK293T cells. 2.3% of 330,000 active. Potency, µM (highest dose often 46.1 µM), for inactives: at the top dose activity change, negative = inhibition, usual class: inhibitors. HEK293T ELG1-luciferase reporter, luminescence, 16 h; DNA damage induced by 5-fluorouridine; also: % is scaled to controls: 0 for no effect and ±100 for the full control effect; nearly all actives have a fitted effect of over 55% in size
#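 DMSO vehicle served as the neutral condition. Each well held 2,000 cells given 5-fluorouridine plus compound; after 16 hr at 37 °C/5% CO2, ONE-Glo was added and luciferase measured 30 min later.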
# FLuc counter: counter-screen for miR-21 project: firefly luciferase inhibitors or activators | purified FLuc, Km substrates, luminescence inhibition | Potency, µM (highest dose often 57.5 µM), for inactives: at the top dose activity change, negative = inhibition, hits mostly inhibitors | 6.9% of 360,000 active;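 also: plate controls were vehicle for no effect and reference inhibitor for full effect; nearly all actives have a fitted effect of over 55% in size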
# Target sequence (P08659 whole entry, looked up): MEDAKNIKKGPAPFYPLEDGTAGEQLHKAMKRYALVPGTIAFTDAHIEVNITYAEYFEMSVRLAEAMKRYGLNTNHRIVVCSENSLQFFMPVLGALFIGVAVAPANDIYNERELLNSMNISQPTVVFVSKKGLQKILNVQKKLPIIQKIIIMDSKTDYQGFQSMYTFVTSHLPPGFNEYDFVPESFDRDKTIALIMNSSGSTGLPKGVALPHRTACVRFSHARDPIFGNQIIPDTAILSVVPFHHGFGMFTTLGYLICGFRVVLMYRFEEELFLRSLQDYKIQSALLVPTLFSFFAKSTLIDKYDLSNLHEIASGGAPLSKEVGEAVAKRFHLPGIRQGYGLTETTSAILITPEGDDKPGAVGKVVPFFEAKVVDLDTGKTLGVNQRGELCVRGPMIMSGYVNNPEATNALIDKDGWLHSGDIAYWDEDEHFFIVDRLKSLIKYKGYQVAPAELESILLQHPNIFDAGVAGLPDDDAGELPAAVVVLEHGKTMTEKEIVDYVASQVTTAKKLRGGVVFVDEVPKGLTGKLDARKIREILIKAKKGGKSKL
#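 Biochemical qHTS of compounds, final roughly 60 µM downward over six points, against 10 nM purified firefly luciferase using Km concentrations of substrates (10 uM D-luciferin, 10 uM ATP) in Tris acetate pH 7.5 buffer; luminescence output.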
# SMN2 splice up: increases expression of the SMN2 splice variant. HEK293 SMN2-luciferase splicing reporter, luminescence, 30-36 h. Potency, µM (titrated, usually from 46.1 µM), inactives show at the top dose activity change, positive = activation, most hits filed as activators. AID 1458. 2.8% of 210,000 active; also: % of control where 0% means no effect; nearly all actives have a fitted effect of over 55% in size
#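 qHTS luciferase splicing reporter: luminescence rises when SMN2 exon 7 is included in transfected HEK293 cells. Compound exposure lasted 30-36 h at 37C, with 4.5 mM final sodium butyrate as control, followed by a ONE-Glo read.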
# Rab9 promoter act: Rab9 promoter activation; Potency, µM (highest dose often 9.22 µM), inactives show top-dose activation, negative = inhibition, usual class: activators; 2.8% of 320,000 active; AID 485297; Huh7 Rab9 promoter-luciferase reporter, luminescence, 24 h; also: % of control where 0% means no effect; nearly all actives have a fitted effect of over 60% in size
#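 Luciferase signal after 10 min detection reagent at ambient indicates Rab9 promoter upregulation; stably transfected Huh7 cells were treated 24 h with compound in DMSO at 37 °C, 5% CO2.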
# NPC1 promoter act: activators of NPC1 promoter | Potency, µM (highest dose often 9.22 µM), without a hit: at the top dose activation, hits mostly activators | 2.4% of 320,000 active | AID 485313 | Huh7 NPC1 promoter luciferase reporter, 24 h; also: % of control where 0% means no effect; nearly all actives have a fitted effect of over 60% in size
#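 Huh7 cells stably carrying NPC1 promoter–luciferase, plated in Opti-MEM with 10% FBS for 2 h, were exposed to compound in DMSO for 24 h at 37 °C; luciferase reagent was added for 10 min and luminescence read.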
# ELG1 genotox: induces genotoxicity in HEK293T cells with luciferase-tagged ELG1; HEK293T ELG1-luciferase reporter, luminescence, 16 h; 1.3% of 330,000 active; Potency, µM (doses to about 46 µM), without a hit: top-dose activity change, positive = activation, usual class: activators; also: % of control where 0% means no effect; nearly all actives have a fitted effect of over 60% in size
#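 HEK293T cells expressing luciferase-tagged ELG1 were treated with compound or DMSO for 16 hr at 37°C. Luciferase activity was then read after 30 min with ONE-Glo at room temperature; rising signal flags genetic stress.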
# Numbers without * were called inactive; ? = inconclusive; · = not tested or not shown; [ ] = another dose, or the depositor's remark. Only some compounds are listed: those with a hit (about 9.4% of all), similar ones and a draw of the others. Calls follow the shape of the dose curve; as a rule, active = well fitted curve in the direction sought with a large enough effect; inconclusive = small, poorly fitted or top-dose-only effect, or another doubt; inactive = no such curve, though single readings can be large; an effect the other way counts as inactive or inconclusive. Potency is read from the fitted curve at half-maximal effect.
SMILES,ELG1 DNA repair,FLuc counter,SMN2 splice up,Rab9 promoter act,NPC1 promoter act,ELG1 genotox
Cc1noc(C)c1C(=O)N1CCC[C@@]2(CCN(Cc3cc(C(F)(F)F)cc(C(F)(F)F)c3)C2)C1,·,·,-14.1%,·,·,·
COc1ccc(-c2cc(C(=O)OCC(=O)N3CCCCC3)c3ccccc3n2)cc1OC,9.2µM*,·,·,·,·,-12.2%
Cc1ccccc1C(=O)NNC(=O)CSc1nc(-c2ccccc2)cc(=O)[nH]1,?,10.7µM*,4.6%,20.5%,10.9%,5.9%
COc1ccc(-n2nc(C(=O)NCC(=O)N(C)Cc3ccccc3)c3ccccc3c2=O)cc1,?,16.9µM*,·,6.4%,2.3%,-19.7%
O=C(Nc1ccc2c(c1)OCCO2)C1CC(c2ccccc2Cl)=NO1 (centres undefined),?,19µM*,·,3.98µM*,3.98µM*,6.0%
O=C1CCCCC1C(=O)c1cn(-c2ccc(Cl)c(Cl)c2)nn1 (centres undefined),?,0.849µM*,14.1µM*,23.6%,11.3%,?
CN1C(=O)c2ccc(NC(=O)c3cccc4ccccc34)cc2C1=O,-3.2%,-6.6%,·,-3.3%,3.1%,0.7%
O=[N+]([O-])c1cccc(N/N=C/c2ccc(N3CCOCC3)cc2)c1,?,10.7µM*,·,3.16µM*,2.82µM*,?
COc1ccc2oc(=N)c(C(=O)Nc3ccc(C)cc3)cc2c1,7.1%,?,·,?,23.4%,11.3%
Cc1ccc(-c2cc3nc(-c4ccccc4)cc(N4CCOCC4)n3n2)cc1,?,-2.6%,-7.4%,0.3%,1.7%,-2.1%
CC(=O)c1c(C)[nH]c(C(=O)NC2CCSc3ccccc32)c1C (centres undefined),5.8µM*,-4.2%,·,-5.5%,-4.3%,-2.9%
N#C/C(=C\c1cccc(NC(=O)c2ccccc2Cl)c1)C(=O)NCCc1ccccc1,14.6µM*,-24.7%,-0.1%,?,13.6%,-4.9%
CN1C=CC(=C2C(=O)c3ccccc3C2=O)C=C1,?,3.01µM*,12.6µM*,0.355µM*,0.447µM*,2.91µM*
O=C(CN1CCCN(Cc2cccc(F)c2)S1(=O)=O)Nc1ccc2c(c1)OCCO2,·,-4.5%,·,·,·,·
Cc1cccc(OCc2nc(C#N)c(NCc3ccccc3Cl)o2)c1,·,?,28.7%,·,·,·
O=C(Nc1cccc(NC(=O)c2ccccc2Cl)c1)c1ccc(F)cc1,-19.9%,?,·,-1.6%,2.0%,-1.1%
NC(=S)N/N=C/c1c(O)ccc2ccccc12,13µM*,-4.4%,·,-15.1%,8.7%,-11.8%
CC(C)c1ccc(Cc2cn3cc(-c4cc5ccccc5oc4=O)nc3s2)cc1,·,-17.1%,-25.4%,·,·,·
CCS(=O)(=O)N1CCN(c2ccc(C(=O)NC34CC5CC(CC(C5)C3)C4)cc2[N+](=O)[O-])CC1,23.1µM*,?,-4.6%,-6.0%,-6.6%,-2.8%
O=C(Nc1cccs1)Nc1cc(C(F)(F)F)ccc1Cl,·,?,-14.1%,·,·,·
CC(C)(C)C(=O)COC(=O)c1ccccc1O,10.5%,-17.2%,-12.4%,-3.9%,0.4%,-0.2%
CCOC(=O)c1cc(S(=O)(=O)N2CCN(c3ccccc3F)CC2)[nH]n1,·,-19.8%,·,·,·,·
CC1CCC(N2CC(=O)N(C3CCCCC3)C(c3ccc(Cl)cc3)C2=O)CC1 (centres undefined),·,0.7%,·,·,·,·
CC(=O)c1cccc(NC(=O)c2ccc(C(=O)Nc3cccc(C(C)=O)c3)nc2)c1,-1.9%,-8.1%,3.7%,-1.9%,1.4%,-0.3%
COc1cccc(NC(=O)c2oc3ccccc3c2NC(=O)c2ccc3c(c2)OCO3)c1,?,2.69µM*,0.8%,28.3%,15.6%,-6.8%
SMILES,ELG1 DNA repair,FLuc counter,SMN2 splice up,Rab9 promoter act,NPC1 promoter act,ELG1 genotox
CC(=O)Nc1ccc(Cc2ccc3[nH]c(=O)cc(C)c3c2)cc1,?,2.6%,8.1%[9.22 µM],-0.5%,-2.9%,20.6µM*
Cc1cc(NC(=O)c2ccc(Cl)cc2)no1,?,7.57µM*,11.2µM*,3.16µM*,?,8.2µM*
CCN(CC)c1ccc(/C=N/Nc2nc3ccccc3[nH]2)cc1,?,6.01µM*,-92.1%,?,24.1%,?
CN(CC(=O)NCCc1ccccc1)Cc1ccco1,?,?,·,26.4%,?,20.6µM*
COC(=O)CSc1nnc(SCc2ccc(Cl)cc2)s1,?,16.9µM*,-9.2%,-3.5%,-0.1%,1.8%
COc1ccccc1C(=O)COC(=O)/C=C/c1ccccc1,?,13.5µM*,·,26.1%,25.8%,20.2%
Cc1cc(/C=N/O)c(C)n1-c1ccccc1,?,16.9µM*,4.6%[1.84 µM],17.1%,8.0%,9.5%
C[C@H](CO)N1C[C@H](C)[C@@H](CN(C)S(=O)(=O)c2ccc(F)cc2)Oc2ccc(NC(=O)Nc3ccc(C(F)(F)F)cc3)cc2C1=O,20.6µM*,·,·,·,·,-6.4%
CC1CCC(C(=O)NC(C(=O)OCC(=O)c2ccc(Br)cc2)C(C)C)CC1 (centres undefined),·,-6.2%,-3.8%,·,·,·
O=C(CSc1nc2nccnc2c(=O)n1CCc1c[nH]c2ccccc12)Nc1ccccc1,·,-4.5%,·,·,·,·
COc1cccc(CSc2nc(-c3ccccc3F)nc3c2Cc2c(CO)cnc(C)c2O3)c1,·,-2.3%,·,·,·,·
Cc1noc(C)c1C(=O)Nc1nnc(-c2ccccc2)s1,12.7%,15.1µM*,-21.8%,6.1%,5.3%,2.4%
CN(C)S(=O)(=O)c1ccc(C(=O)NCCOc2ccccc2)cc1,?,13.5µM*,11.2µM*,2.82µM*,3.98µM*,?
O=C1c2ccccc2-n2c1nc1ccccc1c2=O,?,?,-6.5%,?,?,-4.6%
COc1cccc(/C=C/C(=O)c2ccc(NS(=O)(=O)c3ccc(C)cc3)cc2)c1,?,13.5µM*,-48.1%,-12.7%,-5.4%,-0.4%
COc1ccccc1-c1nnc(NC(=O)c2ccc3c(c2)OCO3)s1,-5.0%,0.9%,?,-12.6%,-6.7%,13.3%
O=C(c1ccco1)N1CCN(C(=O)c2ccc(-c3ccc(Cl)cc3)o2)CC1,?,16.9µM*,·,8.5%,1.3%,-7.3%
CCOc1ccc(N(CC(=O)Nc2ccc(C)c(C)c2)S(C)(=O)=O)cc1,?,10.7µM*,·,?,2.82µM*,?
COC(=O)c1ccc(CNC(=O)c2cc(COc3cncc(Cl)c3)on2)cc1,20.6µM*,-0.3%,·,-12.6%,-6.4%,-18.0%
Cc1ccc(OCCCC(=O)Nc2nc3ccccc3[nH]2)cc1,-11.6%,2.5%,9.5%,2.8%,7.1%,0.1%
CCCCC(=O)N1CCc2cc(OC)c(OC)cc2C1COc1ccc(C(=O)OCC)cc1 (centres undefined),·,2.1%,·,·,·,·
COc1ccc(Nc2ncnc3c2nc2n3CCCC2)cc1Cl,·,19µM*,·,·,·,·
COc1ccc2[nH]c(=O)c3c(c2c1)OC(C)(C)C=C3,?,0.6%,12.0%,-2.7%,18.2%,-6.3%
